The text below walks through data of PubChem BioAssay.

The target in assay [1] is Cell division control protein 42 homolog (Homo sapiens) (UniProt P60953). Description: inhibition of fluorescent GTP binding to constitutively active Cdc42 – biochemical, multiplex bead flow cytometry, Bodipy-FL-GTP, dose response (AID 1333;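 active means fitted half-maximal concentration within the tested dose range, moderate curve steepness, a statistically real signal drop, and little compound fluorescence or tag-binding interference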). (A flow cytometer gives signals particle by particle.)
For assay [2] the target is unchanged. In words: inhibition of fluorescent GTP binding to wildtype Cdc42 – biochemical, multiplex bead flow cytometry, Bodipy-FL-GTP, dose response (AID 1334;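 active means fitted half-maximal concentration within the tested range, moderate curve steepness, significant signal drop, and little compound fluorescence or bead-linkage interference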). As to conditions: bead-based flow cytometry, Bodipy-FL-GTP binding to GST-Cdc42; at 100 µM (top of the series) unless noted.
For assay [3], the target named is GTPase HRas (Homo sapiens) (UniProt P01112). Description: Ras wt fluorescent GTP loading blockade – biochemical, wildtype, multiplex bead flow cytometry, dose response (AID 1335). As to conditions: bead-based flow cytometry, Bodipy-GTP binding to GST-Ras; at 100 µM (top of the series) unless noted.
In assay [4] the test system is Ras-related protein Rab-7a (dog), GTP binding. Description: blockers of fluorescent GTP binding to Rab7 – biochemical, wildtype, multiplex bead flow cytometry, dose response (AID 1336; call rule not given here).
For assay [5], the target named is Ras-related C3 botulinum toxin substrate 1 (Homo sapiens) (UniProt P63000). Description: inhibition of wildtype Rac1 nucleotide loading – biochemical, multiplex bead flow cytometry, dose response (AID 1340;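 active means dose curve with midpoint inside tested range, moderate steepness, plateau gap beyond fit error, low compound glow and bead-link interference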). The conditions noted are these: GST-Rac1 beads, Bodipy-FL-GTP binding; at 100 µM (top of the series) unless noted.
The target of assay [6] is GTPase HRas (Homo sapiens) (UniProt P01112). In words: blockade of GTP loading onto mutant Ras – biochemical, activated mutant, multiplex bead flow cytometry, dose response (AID 1341;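 active means dose-response curve with midpoint inside the tested range, moderate steepness, significant amplitude and little compound fluorescence or bead-attachment interference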;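 further: GST-tagged constitutively activated Ras mutant immobilized on beads and multiplexed with other GTPases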).

The structures appear in SMILES notation. For part of these data: Entries with a potency or affinity are not part of this list. The source made the active and inactive calls.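 How the source made its calls, unless noted: active means fitted half-maximal concentration within 10 nM to 100 µM, steepness 0.5 to 2, significant signal drop, low assay interference; inactive means the rest.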

Cell division control protein 42 homolog (Homo sapiens), sequence (P60953 whole entry, looked up): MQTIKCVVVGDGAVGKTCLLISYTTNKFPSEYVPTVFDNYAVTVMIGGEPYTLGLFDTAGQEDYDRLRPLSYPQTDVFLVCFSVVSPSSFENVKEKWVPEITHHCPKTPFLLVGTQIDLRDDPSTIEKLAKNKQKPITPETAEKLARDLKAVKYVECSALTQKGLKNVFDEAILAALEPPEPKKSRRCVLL
GTPase HRas (Homo sapiens), sequence (P01112 whole entry, looked up): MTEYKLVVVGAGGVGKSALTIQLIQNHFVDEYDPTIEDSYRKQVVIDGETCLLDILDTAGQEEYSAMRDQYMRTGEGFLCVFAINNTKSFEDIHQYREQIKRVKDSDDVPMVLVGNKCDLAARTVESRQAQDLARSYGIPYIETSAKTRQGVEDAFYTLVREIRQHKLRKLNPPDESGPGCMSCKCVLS

For `CC(=O)c1cc2c(cc1NC(=O)c1cccc(S(=O)(=O)N3CCN(C)CC3)c1)OCO2`, the result in assay [1], in assay [4] and in assay [6] was inactive. The compound also gave a fluorescence, percent of control (lower = inhibition) in assay [2] of 40.9%. Moreover, the GTP binding, percent of control in assay [3] is 86.3%. In assay [5], the GTP binding signal, raw median fluorescence (lower = inhibition) (MCF (arbitrary fluorescence units)) came out at 196.

Regarding `CCOc1nnc(C)c2c(C)n(-c3ccc(Cl)cc3)nc12`, the call in assay [1], in assay [4] and in assay [6] was inactive. This compound displayed a fluorescence, percent of control (lower = inhibition) in assay [2] of 52.2%. Also, the GTP binding, percent of control in assay [3] stood at 66.3%. The compound further came in with a GTP binding signal, raw median fluorescence (lower = inhibition) (MCF (arbitrary fluorescence units)) in assay [5] of 197.

As for `O=C(CN1CCN(CCOCCO)CC1)N1c2ccccc2Sc2ccc(Cl)cc21`, the call in assay [1], in assay [4] and in assay [6] was inactive. This compound also had a fluorescence, percent of control (lower = inhibition) in assay [2] of 37.7%. Besides, in assay [3], the GTP binding, percent of control worked out at 82.2%. In assay [5], this compound had a GTP binding signal, raw median fluorescence (lower = inhibition) (MCF (arbitrary fluorescence units)) of 266.

With `NS(=O)(=O)c1ccc(Nc2nc(-c3ccc(O)cc3O)cs2)cc1`, the outcome in assay [1], in assay [4] and in assay [6] was inactive. Further, the fluorescence, percent of control (lower = inhibition) in assay [2] was determined as 25.1%. The compound also showed a GTP binding, percent of control in assay [3] of 67.8%. In assay [5], this compound gave a GTP binding signal, raw median fluorescence (lower = inhibition) (MCF (arbitrary fluorescence units)) of 152.

In the case of `Cc1cc(C)cc(C(=O)N(NC(=O)Nc2ccc(Cl)cc2)C(C)(C)C)c1`, the call in assay [1], in assay [4] and in assay [6] was inactive. This compound also showed a fluorescence, percent of control (lower = inhibition) in assay [2] of 94.9%. The GTP binding, percent of control in assay [3] was 150%. In addition, in assay [5], the GTP binding signal, raw median fluorescence (lower = inhibition) (MCF (arbitrary fluorescence units)) was found to be 186.

Regarding `Cc1nn(-c2ccc(F)cc2)c(Cl)c1/C=C(\CC(=O)O)c1nc2ccccc2s1`, the compound was called inactive in assay [1], in assay [4] and in assay [6]. For the same compound, in assay [2], the fluorescence, percent of control (lower = inhibition) amounted to 77.1%. The compound further had a GTP binding, percent of control in assay [3] of 127%. The same compound gave a GTP binding signal, raw median fluorescence (lower = inhibition) (MCF (arbitrary fluorescence units)) in assay [5] of 160.

As to `OC(CNCCC1C=Nc2ccccc21)Cn1c2ccc(Cl)cc2c2cc(Cl)ccc21` (stereo not given), the result in assay [1], in assay [4] and in assay [6] was inactive. In addition, the fluorescence, percent of control (lower = inhibition) in assay [2] amounted to 60.4%. In assay [3], this compound returned a GTP binding, percent of control of 67.9%. Besides, the GTP binding signal, raw median fluorescence (lower = inhibition) (MCF (arbitrary fluorescence units)) in assay [5] turned out to be 386.

Take `COc1ccccc1Oc1ccccc1C(=O)O`: the result in assay [1], in assay [4] and in assay [6] was inactive. Also, in assay [2], the fluorescence, percent of control (lower = inhibition) came out at 100%. Besides, in assay [3], the GTP binding, percent of control is 239%. The compound further displayed a GTP binding signal, raw median fluorescence (lower = inhibition) (MCF (arbitrary fluorescence units)) in assay [5] of 271.

On to `COc1cc(/C=N/Nc2nc(C)nc3c2cnn3-c2ccccc2)ccc1O`, for which the result in assay [1], in assay [4] and in assay [6] was inactive. Besides, the fluorescence, percent of control (lower = inhibition) in assay [2] is 87.1%. The same compound came in with a GTP binding, percent of control in assay [3] of 128%. This compound also showed a GTP binding signal, raw median fluorescence (lower = inhibition) (MCF (arbitrary fluorescence units)) in assay [5] of 241.

As for `COc1ccc(-c2c(C)[nH]n3c(=O)c(Cc4ccccc4)c(C)nc23)cc1`, the compound was classed as inactive in assay [1], in assay [4] and in assay [6]. The fluorescence, percent of control (lower = inhibition) in assay [2] came to 33.9%. The GTP binding, percent of control in assay [3] amounted to 79%. Also, in assay [5], the GTP binding signal, raw median fluorescence (lower = inhibition) (MCF (arbitrary fluorescence units)) came out at 217.

On to `CCCCCCn1nc(C(=O)OCC(=O)c2c(N)n(C)c(=O)n(C)c2=O)c2ccccc2c1=O`, for which the outcome in assay [1], in assay [4] and in assay [6] was inactive. The compound also gave a fluorescence, percent of control (lower = inhibition) in assay [2] of 36%. Also, the GTP binding, percent of control in assay [3] came out at 80.1%. Besides, the GTP binding signal, raw median fluorescence (lower = inhibition) (MCF (arbitrary fluorescence units)) in assay [5] stood at 203.

For the compound `Cc1cc(-c2nnc3n2N=C(c2ccc(-c4ccccc4)cc2)CS3)n[nH]1`, the outcome in assay [1], in assay [4] and in assay [6] was inactive. Moreover, in assay [2], the fluorescence, percent of control (lower = inhibition) is 31.3%. Besides, in assay [3], the GTP binding, percent of control was found to be 72.4%. This compound also had a GTP binding signal, raw median fluorescence (lower = inhibition) (MCF (arbitrary fluorescence units)) in assay [5] of 172.

Consider `Cc1ccc(Nc2ncccc2C(=O)O)cc1`, for which the compound was classed as inactive in assay [1], in assay [4] and in assay [6]. Moreover, in assay [2], the fluorescence, percent of control (lower = inhibition) came out at 58.7%. In assay [3], this compound yielded a GTP binding, percent of control of 85.1%. This compound also yielded a GTP binding signal, raw median fluorescence (lower = inhibition) (MCF (arbitrary fluorescence units)) in assay [5] of 31.3.

In the case of `Cc1ccccc1NC(=O)C1CCCN1S(=O)(=O)c1cccc2cccnc12` (stereo not given), the outcome in assay [1], in assay [4] and in assay [6] was inactive. The fluorescence, percent of control (lower = inhibition) in assay [2] came to 39.1%. Further, the GTP binding, percent of control in assay [3] was determined as 84.8%. The GTP binding signal, raw median fluorescence (lower = inhibition) (MCF (arbitrary fluorescence units)) in assay [5] was determined as 322.

`COc1cc2[nH]c(=S)nc(NCCC(C)C)c2cc1OC`: the call in assay [1], in assay [4] and in assay [6] was inactive. The fluorescence, percent of control (lower = inhibition) in assay [2] is 29.1%. The compound further had a GTP binding, percent of control in assay [3] of 55.6%. In assay [5], this compound came in with a GTP binding signal, raw median fluorescence (lower = inhibition) (MCF (arbitrary fluorescence units)) of 123.
